Experimental data as given in the supplement of paper PMC8728848.
Only a selection was taken, and the strongest signals are over-represented in it overall.

Assays:
Assay in all cases: glycan array binding signal (z-score within array); higher = stronger binding
Details in all cases: glycan notation: IUPAC condensed, linker removed; mutation: N224Q
[1] = molecular target: Gal(b1-4)GlcNAc(b1-3)Gal(b1-4)GlcNAc(b1-3)Gal(b1-4)GlcNAc(b1-3)Gal(b1-4)GlcNAc(b1-2)[Gal(b1-4)GlcNAc(b1-3)Gal(b1-4)GlcNAc(b1-3)Gal(b1-4)GlcNAc(b1-3)Gal(b1-4)GlcNAc(b1-6)]Man(a1-6)[Gal(b1-4)GlcNAc(b1-3)Gal(b1-4)GlcNAc(b1-3)Gal(b1-4)GlcNAc(b1-3)Gal(b1-4)GlcNAc(b1-2)Man(a1-3)]Man(b1-4)GlcNAc(b1-4)[Fuc(a1-6)]GlcNAc
Outline: (§1)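 Glycan array data were curated from 3228 arrays in the Consortium for Functional Glycomics database and kept only where the protein sequence was available. Glycan names were converted to IUPAC-condensed notation, and columns mapping to the same glycan were averaged. The binding signal is a within-array Z-score, averaged across arrays of the same protein sequence at different concentrations or buffers and across linkers. Negative Z-scores can be read as non-binding.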

Gal3S(b1-4)Glc = molecular target: Gal3S(b1-4)Glc
Outline: as §1

[2] = molecular target: GlcNAc(a1-4)Gal(b1-4)GlcNAc(b1-3)Gal(b1-4)Glc
Outline: as §1

[3] = molecular target: GlcNAc(b1-3)Gal(b1-4)GlcNAc(b1-3)Gal(b1-4)GlcNAc(b1-2)Man(a1-3)[GlcNAc(b1-3)Gal(b1-4)GlcNAc(b1-3)Gal(b1-4)GlcNAc(b1-2)Man(a1-6)]Man(b1-4)GlcNAc(b1-4)[Fuc(a1-6)]GlcNAc
Outline: as §1

[4] = molecular target: GlcNAc(b1-3)Gal(b1-4)GlcNAc(b1-3)Gal(b1-4)GlcNAc(b1-3)Gal(b1-4)GlcNAc(b1-2)[GlcNAc(b1-3)Gal(b1-4)GlcNAc(b1-3)Gal(b1-4)GlcNAc(b1-3)Gal(b1-4)GlcNAc(b1-6)]Man(a1-6)[GlcNAc(b1-3)Gal(b1-4)GlcNAc(b1-3)Gal(b1-4)GlcNAc(b1-3)Gal(b1-4)GlcNAc(b1-2)Man(a1-3)]Man(b1-4)GlcNAc(b1-4)[Fuc(a1-6)]GlcNAc
Outline: as §1

[5] = molecular target: GlcNAc(b1-3)Gal(b1-4)GlcNAc(b1-3)Gal(b1-4)GlcNAc(b1-3)Gal(b1-4)GlcNAc(b1-3)Gal(b1-4)GlcNAc(b1-2)Man(a1-3)[GlcNAc(b1-3)Gal(b1-4)GlcNAc(b1-3)Gal(b1-4)GlcNAc(b1-3)Gal(b1-4)GlcNAc(b1-3)Gal(b1-4)GlcNAc(b1-2)Man(a1-6)]Man(b1-4)GlcNAc(b1-4)[Fuc(a1-6)]GlcNAc
Outline: as §1

[6] = molecular target: GlcNAc(b1-3)[GlcNAc(b1-6)]Gal(b1-4)GlcNAc
Outline: as §1

GlcNAc(b1-6)GalNAc = molecular target: GlcNAc(b1-6)GalNAc
Outline: as §1

[7] = molecular target: Man(a1-2)Man(a1-3)[Man(a1-2)Man(a1-6)]Man(a1-6)[Man(a1-2)Man(a1-2)Man(a1-3)]Man(b1-4)GlcNAc(b1-4)GlcNAc
Outline: as §1

[8] = molecular target: Neu5Ac(a2-3)Gal(b1-3)GlcNAc(b1-2)Man
Outline: as §1

[9] = molecular target: Neu5Ac(a2-3)Gal(b1-4)GlcNAc(b1-2)[Neu5Ac(a2-3)Gal(b1-4)GlcNAc(b1-4)]Man(a1-3)[GlcNAc(b1-4)][Neu5Ac(a2-3)Gal(b1-4)GlcNAc(b1-2)[Neu5Ac(a2-3)Gal(b1-4)GlcNAc(b1-6)]Man(a1-6)]Man(b1-4)GlcNAc(b1-4)GlcNAc
Outline: as §1

[10] = molecular target: Neu5Ac(a2-3)Gal(b1-4)GlcNAc(b1-3)Gal(b1-4)[Fuc(a1-3)]GlcNAc
Outline: as §1

[11] = molecular target: Neu5Ac(a2-3)Gal(b1-4)[Fuc(a1-3)]GlcNAc
Outline: as §1

[12] = molecular target: Neu5Ac(a2-3)Gal(b1-4)[Fuc(a1-3)]GlcNAc(b1-2)Man
Outline: as §1

Neu5Ac(a2-6)Gal = molecular target: Neu5Ac(a2-6)Gal
Outline: as §1

[13] = molecular target: Neu5Ac(a2-6)Gal(b1-4)GlcNAc(b1-2)[Neu5Ac(a2-6)Gal(b1-4)GlcNAc(b1-6)]Man(a1-6)[Neu5Ac(a2-6)Gal(b1-4)GlcNAc(b1-2)Man(a1-3)][GlcNAc(b1-4)]Man(b1-4)GlcNAc(b1-4)GlcNAc
Outline: as §1

[14] = molecular target: Neu5Ac(a2-6)Gal(b1-4)GlcNAc(b1-3)Gal(b1-3)GlcNAc
Outline: as §1

[15] = molecular target: Neu5Ac(a2-6)GalNAc(b1-4)GlcNAc
Outline: as §1

[16] = molecular target: Neu5Ac(a2-6)GlcNAc(b1-4)GlcNAc
Outline: as §1

[17] = molecular target: Neu5Gc(a2-3)Gal(b1-4)[Fuc(a1-3)]GlcNAc
Outline: as §1

B1: AAL (Aleuria aurantia) (protein)
chain: MPTEFLYTSKIAAISWAATGGRQQRVYFQDLNGKIREAQRGGDNPWTGGSSQNVIGEAKLFSPLAAVTWKSAQGIQIRVYCVNKDNILSEFVYDGSKWITGQLGSVGVKVGSNSKLAALQWGGSESAPPNIRVYYQKSNGSGSSIHEYVWSGKWTAGASFGSTVPGTGIGATAIGPGRLRIYYQATDNKIREHCWDSNSWYVGGFSASASAGVSIAAISWGSTPQIRVYWQKGREELYEAAYGGSWNTPGQIKDASRPTPSLPDTFIAANSSGNIDISVFFQASGVSLQQWQWISGKGWSIGAVVPTGTPAGW
glycan array binding signal (z-score) [1]: -0.229
glycan array binding signal (z-score) (Gal3S(b1-4)Glc): -0.321
glycan array binding signal (z-score) [2]: -0.318
glycan array binding signal (z-score) [3]: 2.92
glycan array binding signal (z-score) [4]: -0.085
glycan array binding signal (z-score) [5]: 1.97
glycan array binding signal (z-score) [6]: -0.322
glycan array binding signal (z-score) (GlcNAc(b1-6)GalNAc): -0.325
glycan array binding signal (z-score) [7]: -0.312
glycan array binding signal (z-score) [8]: -0.311
glycan array binding signal (z-score) [9]: -0.327
glycan array binding signal (z-score) [10]: -0.32
glycan array binding signal (z-score) [11]: 0.758
glycan array binding signal (z-score) [12]: 0.186
glycan array binding signal (z-score) (Neu5Ac(a2-6)Gal): -0.314
glycan array binding signal (z-score) [13]: -0.303
glycan array binding signal (z-score) [14]: -0.324
glycan array binding signal (z-score) [15]: -0.323
glycan array binding signal (z-score) [16]: -0.327
glycan array binding signal (z-score) [17]: 0.052
